The supplement of paper PMC3545927
The other results are listed elsewhere or left out. The true hit rate is not given.

Molecular target: furin, P09958
Assay: furin cleavage Z-score vs untreated control; higher = more cleavage, active = 3.5 or more, inactive = 1 or less, 8 variable residues between constant flanks
How it was run: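 In 50 mM HEPES pH 7.5 with CaCl2 and NaCl, purified furin was incubated with bead-anchored 8-mer peptide–cDNA fusions at 1:10 enzyme:substrate in 0.01 ml. Incubation times were 7.5, 15 and 30 min. DNA set free by cleavage was adapter-tagged by PCR and sequenced, with read counts taken as abundance. Log counts relative to furin-free reactions, after lowess adjustment and median absolute deviation scaling, form the cleavage Z-score.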

Measured: furin cleavage Z-score

Chain of furin, P09958 (P09958 whole entry): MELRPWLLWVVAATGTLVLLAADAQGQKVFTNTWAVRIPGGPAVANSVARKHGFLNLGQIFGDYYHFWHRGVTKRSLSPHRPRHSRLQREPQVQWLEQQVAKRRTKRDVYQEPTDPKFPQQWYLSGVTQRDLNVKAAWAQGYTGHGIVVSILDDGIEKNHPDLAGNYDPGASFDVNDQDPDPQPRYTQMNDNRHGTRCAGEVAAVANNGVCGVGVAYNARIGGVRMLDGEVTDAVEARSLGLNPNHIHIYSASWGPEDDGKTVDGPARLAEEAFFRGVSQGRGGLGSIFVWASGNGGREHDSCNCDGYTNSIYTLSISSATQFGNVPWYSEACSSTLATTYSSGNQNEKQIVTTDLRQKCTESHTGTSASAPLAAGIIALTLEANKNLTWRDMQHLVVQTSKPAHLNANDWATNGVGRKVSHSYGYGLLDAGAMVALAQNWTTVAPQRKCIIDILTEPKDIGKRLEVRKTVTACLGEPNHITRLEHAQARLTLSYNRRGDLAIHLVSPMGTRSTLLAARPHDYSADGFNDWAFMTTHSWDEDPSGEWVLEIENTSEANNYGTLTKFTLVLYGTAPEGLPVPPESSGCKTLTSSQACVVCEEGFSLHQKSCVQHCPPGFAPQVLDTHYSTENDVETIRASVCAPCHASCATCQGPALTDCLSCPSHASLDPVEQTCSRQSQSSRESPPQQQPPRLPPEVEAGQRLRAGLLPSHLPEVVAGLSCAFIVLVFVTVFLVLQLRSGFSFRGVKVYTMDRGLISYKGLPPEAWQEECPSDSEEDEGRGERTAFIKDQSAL

CAAYDIIICDAGNASASA [HC815]
inactive: 7.5 min -1.2 | 15 min -0.574 | 30 min -0.848

CAVVGVVCAAAGNASASA [HC1107]
inactive: 7.5 min 0.556 | 15 min -0.0757 | 30 min -0.152

CAVQGLLRFCAGNASASA [HC618]
inactive: 7.5 min -0.0765 | 15 min 0.463 | 30 min -0.436

CAPANRSRRGAGNASASA [FS-67]
active: 7.5 min 10.1 | 15 min 11.8 | 30 min 9.38

CALASRRYRGAGNASASA [FS-547]
inactive: 7.5 min -0.863 | 15 min -0.493 | 30 min -0.101

CAGVPRSFRGAGNASASA [TR2]
inactive: 7.5 min 0.299 | 15 min -0.905 | 30 min -1.74

CAIIKRSRRGAGNASASA [FS-1344]
active: 7.5 min 6.89 | 15 min 7.38 | 30 min 7.28

CALARRSRRGAGNASASA [FS-816]
active: 7.5 min 7.83 | 15 min 7.63 | 30 min 6.48

CAPFVSCQRGAGNASASA [HC1164]
inactive: 7.5 min 0.755 | 15 min 0.834 | 30 min -0.509

CAIRKRDRRGAGNASASA [FS-1016]
active: 7.5 min 12 | 15 min 13.2 | 30 min 9.35

CAIIKRSAWEAGNASASA [FS-2408]
inactive: 7.5 min -0.767 | 15 min -0.224 | 30 min -0.00284

CAMEEKSQHLAGNASASA [HC11]
inactive: 7.5 min 0.661 | 15 min -0.101 | 30 min 0.52

CATTPQSGSWAGNASASA [HC59]
inactive: 7.5 min -0.528 | 15 min -0.454 | 30 min -0.569
